Laboratory results reported in the supplement of paper PMC12669032.
Values without a mark were called inactive.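 Rule for the calls: active = AUC reduced over 20% with Padj below 0.05 in at least 2 of 3 replicates; inactive = otherwise.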

Legend:
Assay in all cases: growth AUC relative to DMSO control (median of replicates) (fraction); higher = more growth (less inhibition), active = hit call of the paper
Details in all cases: 20 µM; 24 h
Coprococcus comes = test system: Coprococcus comes
Method in brief: (§1)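 Area under the growth curve was normalised to the plate median of solvent-only wells, or to row and column medians on the industrial chemical plate. Growth curves came from anaerobic gut bacterial monocultures in mGAM at 37 °C, seeded at OD600 0.05 with 20 µM compound (1% DMSO), and read at OD600 hourly for 24 h with the minimum OD set to 0. The value is the median of three biological replicates grown on separate days.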

Escherichia coli ED1a = test system: Escherichia coli ED1a
Method in brief: as §1

Escherichia coli IAI1 = test system: Escherichia coli IAI1
Method in brief: as §1

Eubacterium rectale = test system: Eubacterium rectale
Method in brief: as §1

[1] = test system: Fusobacterium nucleatum subsp. animalis
Method in brief: as §1

Lactobacillus gasseri = test system: Lactobacillus gasseri
Method in brief: as §1

Lactobacillus paracasei = test system: Lactobacillus paracasei
Method in brief: as §1

Odoribacter splanchnicus = test system: Odoribacter splanchnicus
Method in brief: as §1

[2] = test system: Parabacteroides distasonis
Method in brief: as §1

Parabacteroides merdae = test system: Parabacteroides merdae
Method in brief: as §1

Roseburia intestinalis = test system: Roseburia intestinalis
Method in brief: as §1

Streptococcus salivarius = test system: Streptococcus salivarius
Method in brief: as §1

Structure (SMILES) | growth AUC (Coprococcus comes) | growth AUC (Escherichia coli ED1a) | growth AUC (Escherichia coli IAI1) | growth AUC (Eubacterium rectale) | growth AUC [1] | growth AUC (Lactobacillus gasseri) | growth AUC (Lactobacillus paracasei) | growth AUC (Odoribacter splanchnicus) | growth AUC [2] | growth AUC (Parabacteroides merdae) | growth AUC (Roseburia intestinalis) | growth AUC (Streptococcus salivarius)
Nc1ccc(S(=O)(=O)Nc2cnc3ccccc3n2)cc1 | 0.996 | 1 | 0.975 | 0.983 | 0.936 | 1.03 | 0.887 | 1.01 | 1.01 | 0.97 | 0.991 | 1.03
Nc1ccc(S(=O)(=O)Nc2nccs2)cc1 | 1.02 | 0.994 | 0.968 | 0.97 | 0.993 | 0.97 | 1.02 | 0.987 | 1 | 1.03 | 0.993 | 1.02
CC(C)C(O)(c1ccc(OC(F)(F)F)cc1)c1cncnc1 (stereo not given) | 1.01 | 0.981 | 0.961 | 0.994 | 0.926 | 1.05 | 1.02 | 0.938 | 0.959 | 0.588 (active) | 1.04 | 1.04
CCC/C(=N\OCC(C)Oc1ccc(Cl)cc1)C1=C(O)CC(C2CCCSC2)CC1=O (stereo not given) | 0.979 | 0.98 | 0.987 | 0.906 | 0.913 | 1.02 | 0.706 | 1.07 | 0.885 | 0.938 | 1.02 | 0.94
c1ccc(Nc2ccccc2)cc1 | 0.97 | 0.986 | 1.01 | 0.9 | 0.988 | 1.1 | 0.878 | 1.03 | 1.02 | 0.983 | 1.01 | 1.02
O=C(O)COc1ccc(Cl)cc1CO | 0.999 | 0.964 | 1.01 | 1.05 | 0.931 | 0.852 | 0.993 | 0.96 | 0.91 | 0.978 | 0.945 | 0.932
Nc1ccc(O)cc1 | 1.01 | 1.06 | 1.01 | 1.12 | 1.12 | 1.08 | 1.08 | 1.05 | 0.954 | 1.04 | 1.01 | 0.947
CC(=O)CC(c1ccccc1)c1c(O)c2ccccc2oc1=O (stereo not given) | 1.01 | 0.967 | 0.982 | 0.963 | 1.02 | 0.957 | 0.943 | 0.927 | 0.907 | 1.01 | 0.952 | 1
Cc1cccc(C)c1N(CCSCC(O)C(=O)[O-])C(=O)CO.[Na+] (stereo not given) | 1.04 | 0.977 | 0.97 | 1.07 | 0.984 | 0.849 | 0.95 | 1.01 | 0.927 | 0.99 | 1.02 | 0.97
COC(=O)c1ccccc1S(=O)(=O)NC(=O)n1nc(OCC(C)O)n(C)c1=O (stereo not given) | 0.991 | 0.99 | 0.991 | 1.08 | 1.02 | 1.01 | 1.03 | 0.943 | 1.03 | 0.996 | 1.01 | 1
COc1ccccc1C(=O)NS(=O)(=O)c1ccc(C(=O)NC2CC2)cc1 | 0.995 | 1.03 | 1.02 | 0.97 | 1.01 | 1.21 | 1 | 0.989 | 1.03 | 1.01 | 0.978 | 1.01
CCCCOCCOC(=O)COc1ccc(Cl)cc1Cl | 0.982 | 0.983 | 0.983 | 1.1 | 0.92 | 0.88 | 0.962 | 0.97 | 0.721 (active) | 0.954 | 0.941 | 0.948
O=[N+]([O-])c1ccc2c(c1)Cc1ccccc1-2 | 0.98 | 0.984 | 0.989 | 1.07 | 0.897 | 1.03 | 0.998 | 0.982 | 1.1 | 0.992 | 1.01 | 0.988
Clc1ccc(Sc2cc(Cl)c(Cl)cc2Cl)cc1 | 0.964 | 0.972 | 0.984 | 0.943 | 1.04 | 0.86 | 1.05 | 1.1 | 1.01 | 0.976 | 0.937 | 0.933
O=C(Nc1ccc(F)cc1-c1ccc(Cl)c(Cl)c1)c1cn[nH]c1C(F)F | 0.916 | 0.974 | 0.945 | 0.82 | 0.983 | 0.814 | 0.953 | 0.553 (active) | 0.373 (active) | 0.779 (active) | 0.892 | 0.945
CCSC(=O)N(CC)CC | 1.04 | 1 | 0.994 | 1 | 1.02 | 0.988 | 0.983 | 0.915 | 1.01 | 0.981 | 1.06 | 0.954
COC(=O)c1ccc(C(F)(F)F)nc1S(=O)(=O)[N-]C(=O)Nc1nc(OC)cc(OC)n1.[Na+] | 0.979 | 0.983 | 0.966 | 0.961 | 0.965 | 0.986 | 0.921 | 1.07 | 1 | 0.974 | 0.941 | 1.02
COC(=O)C(C)Oc1ccc(Oc2ccc(C(F)(F)F)cn2)cc1 (stereo not given) | 0.977 | 1.02 | 1.02 | 1.06 | 1.12 | 0.958 | 0.98 | 1.02 | 0.821 | 0.963 | 0.956 | 0.96
COC(=O)c1ccc(C(=O)OC)cc1 | 0.981 | 1 | 0.989 | 1 | 1.01 | 0.981 | 0.958 | 0.989 | 0.993 | 0.993 | 0.997 | 0.951
CNC(=O)/C(=N/OC)c1ccccc1COc1cc(C(=O)O)ccc1C | 0.984 | 1.05 | 0.978 | 0.963 | 0.949 | 1.1 | 0.98 | 0.987 | 1.01 | 0.973 | 0.996 | 0.995
CC(C)N(C(=O)C(=O)O)c1ccc(F)cc1 | 0.985 | 1.03 | 1.02 | 1.05 | 1.18 | 1.05 | 1 | 1.04 | 1 | 1.01 | 0.998 | 1.05
N#Cc1c(N)nc(NC2CC2)nc1N | 1.01 | 0.991 | 0.992 | 0.935 | 0.994 | 0.939 | 0.972 | 1.01 | 1.02 | 1 | 0.999 | 1
CCCCCCCC(=O)Oc1c(Br)cc(C#N)cc1Br | 1.01 | 0.973 | 0.924 | 1.15 | 0.966 | 0.987 | 0.863 | 1.12 | 0.975 | 0.922 | 0.935 | 0.937
CCC(C)Nc1nc(N)nc(Cl)n1 (stereo not given) | 0.981 | 1 | 1.01 | 1.05 | 1.03 | 0.996 | 1.02 | 0.976 | 1.01 | 1.03 | 0.998 | 0.987
CCCCC(CC)COC(=O)COc1ccc(Cl)cc1C (stereo not given) | 1.03 | 0.981 | 1.01 | 1.05 | 0.989 | 0.828 | 0.962 | 0.934 | 0.923 | 0.937 | 0.93 | 0.978
